# In PubChem BioAssay (NCATS):
# “And” between values parts separate entries of the source, which are not always exact repeats. Equal values may be shown once. Results filed as inconclusive are left out. Unmarked numbers belong to inactive results. The source made the active and inactive calls. The call rests on the fitted dose curve; in most records, active means well fitted curve in the direction sought with a large enough effect; inconclusive means small, poorly fitted or top-dose-only effect, or another doubt; inactive means no such curve, though single readings can be large; an effect the other way counts as inactive or inconclusive.
# Legend:
# [1] = biological target: Cellular tumor antigen p53 (Homo sapiens) (UniProt P04637); experiment: Primary qHTS for small molecule compounds that upregulate eGFP-tagged delta133p53alpha (in N-terminal) cells. (AID 2060322); conditions: NCI-H358 eGFP-delta133p53alpha fluorescence, 24 h; activation: active compounds read high; further: nearly all actives have a fitted effect of over 75% in size;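 on activation: series mostly up to about 56 µM; 0% = DMSO vehicle and 100% = reference activator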
# Chain of Cellular tumor antigen p53 (Homo sapiens) (P04637 whole entry, looked up): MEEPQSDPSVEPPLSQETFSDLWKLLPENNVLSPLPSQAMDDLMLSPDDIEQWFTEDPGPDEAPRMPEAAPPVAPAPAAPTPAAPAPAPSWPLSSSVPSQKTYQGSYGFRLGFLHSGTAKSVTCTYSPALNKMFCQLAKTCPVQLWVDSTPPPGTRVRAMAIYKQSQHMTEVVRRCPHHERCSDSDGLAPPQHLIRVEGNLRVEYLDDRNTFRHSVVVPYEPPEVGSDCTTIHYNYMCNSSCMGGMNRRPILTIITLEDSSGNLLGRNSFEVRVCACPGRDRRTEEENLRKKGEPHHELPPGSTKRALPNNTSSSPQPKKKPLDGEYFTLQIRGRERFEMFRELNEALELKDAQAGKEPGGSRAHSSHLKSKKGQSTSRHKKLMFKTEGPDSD
# Outline: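 NCI-H358 cells pre-induced 24 h with 10 ng/ml doxycycline to express N-terminal eGFP-delta133p53alpha, then dosed 24 h at 37C without doxycycline; fixed, Hoechst-stained, GFP intensity by laser scanning cytometry, normalized to DMSO (0%) and 57.5 uM 5-azacytidine (100%).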
# [2] = BET inhibitor-based combinations targeting novel dependencies in MECOM-rearranged (r) AML: SET-2 cell line (AID 2202231); conditions: SET-2 AML cells viability, CellTiter-Glo luminescence, 48 h; viability: active compounds read low, concentration not given here; further: nearly all actives have a fitted effect of over 35% in size;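 on viability: plate controls were DMSO treated cells for no effect and wells without cells for full effect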
# Outline: (§1)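 Readout: CellTiter-Glo luminescence. Exposure: 48 h, 11 concentrations, 500 cells/well. Metric: AUC and within-line Z-AUC after DMSO/empty-well normalization.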
# [3] = BET inhibitor-based combinations targeting novel dependencies in MECOM-rearranged (r) AML: HNT-34 cell line (AID 2202234); further: nearly all actives have a fitted effect of over 35% in size
# Outline: (§2)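 Seeding density was 500 cells/well, and drug exposure lasted 48 hr under standard culture conditions. Read-out used CellTiter-Glo reagent with a 15 min room-temperature incubation before luminescence measurement; AUC and Z-AUC summarize the normalized responses.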
# [4] = BET inhibitor-based combinations targeting novel dependencies in MECOM-rearranged (r) AML: UCSD-AML1 cell line (AID 2202235); further: nearly all actives have a fitted effect of over 40% in size
# Outline: as §2
# [5] = BET inhibitor-based combinations targeting novel dependencies in MECOM-rearranged (r) AML: AML-191 cell line (AID 2202236; further: nearly all actives have a fitted effect of over 35% in size)
# Outline: as §1
# [6] = BET inhibitor-based combinations targeting novel dependencies in MECOM-rearranged (r) AML: MV-4-11 cell line (AID 2202233); further: nearly all actives have a fitted effect of over 45% in size
# Outline: as §2
# [7] = BET inhibitor-based combinations targeting novel dependencies in MECOM-rearranged (r) AML: AML-194 cell line (AID 2202237; further: nearly all actives have a fitted effect of over 40% in size)
# Outline: as §1
# [8] = BET inhibitor-based combinations targeting novel dependencies in MECOM-rearranged (r) AML: OCI-AML3 cell line (AID 2202232); conditions: Potency: OCI-AML3 viability; further: nearly all actives have a fitted effect of over 35% in size
# Outline: as §1
# Potency means the concentration at half of the fitted maximal effect.
Compound,activation [1],viability [2],Potency [3],Potency [4],Potency [5],Potency [2],Potency [6],Potency [7],Potency [1],Potency [8]
CCCCCCCN(CC)CCCC(O)c1ccc(NS(C)(=O)=O)cc1 (configuration not stated),5.18%,96.2%,inactive,inactive,inactive,–,–,–,–,–
CCN(CC)CCOc1ccc(Cc2ccccc2)cc1,-6.69% and 6.46%,–,–,inactive,–,16.6 µM (active),inactive,inactive,–,–
N[C@H](CSC(c1ccccc1)(c1ccccc1)c1ccccc1)C(=O)O,-3.21%,109%,–,inactive,–,–,inactive,inactive,–,–
O=C(O)c1nc(=O)[nH]c(=O)[nH]1,3.67%,105%,inactive,inactive,inactive,–,–,inactive,–,–
O=c1ncn2nc(Sc3ccc(F)cc3F)ccc2c1-c1c(Cl)cccc1Cl,2.34%,–,–,–,29.5 µM (active),20.9 µM (active),20.9 µM (active),inactive,–,–
Cc1ccc(NC(=O)c2cccc(N(C)C)c2)cc1NC(=O)c1ccc(O)cc1,-4.71%,90.3%,–,inactive,inactive,–,–,inactive,–,–
O=c1[nH]c(=O)n([C@H]2C[C@H](O)[C@@H](CO)O2)cc1I,-6.69%,–,–,20.9 µM (active),–,3.72 µM (active),18.6 µM (active),16.6 µM (active),–,–
C=C1c2cccc(O)c2C(O)=C2C(=O)[C@@]3(O)C(O)=C(C(N)=O)C(=O)[C@@H](N(C)C)[C@@H]3[C@@H](O)[C@H]12,22.8%,86.7%,–,–,inactive,–,inactive,inactive,–,–
Nc1nccc(-c2ccc3noc(-c4ccc(Cl)cc4)c3c2)n1,–,88.8%,–,20.9 µM (active),–,–,–,–,34.3 µM (active),–
CNC(=O)[C@H](Cc1ccccc1)NC(=O)[C@H](CC(C)C)[C@H](CSc1cccs1)C(=O)NO,-8.09%,98.9%,–,inactive,13.2 µM (active),–,7.42 µM (active),inactive,–,–
CCCn1c(=O)c2[nH]c(C34CC5CC3C[C@@H](C5)C4)nc2n(CCC)c1=O,31.9%,109%,–,–,16.6 µM (active),–,20.9 µM (active),–,–,–
CC(N[C@H]1CCCC[C@H]1NC(=O)c1ccc(Cl)cc1)c1cccc2ccccc12 (some centres not stated),3.01%,–,11.8 µM (active),11.8 µM (active),11.8 µM (active),–,13.2 µM (active),8.33 µM (active),–,16.6 µM (active)
COC(=O)Nc1ccc(-c2nc(N3CCOCC3)c3cnn(C4CCN(C(=O)OC)CC4)c3n2)cc1,11.3%,–,0.742 µM (active),–,–,–,1.18 µM (active),–,–,4.17 µM (active)
Clc1ccc(C(Cn2ccnc2)OCc2ccc(Sc3ccccc3)cc2)c(Cl)c1 (configuration not stated),-3.95% and 8.63%,–,20.9 µM (active),–,–,–,14.8 µM (active),–,–,inactive
COc1c(C)cnc(Cn2cnc3c(Cl)nc(N)nc32)c1C,-17.3%,–,–,0.209 µM (active),0.525 µM (active),–,0.118 µM (active),–,–,0.372 µM (active)
O=S(=O)(O)CCS,32.2% and 4.28%,–,inactive,inactive,inactive,–,inactive,inactive,–,inactive
Cc1[nH]nc2ccc(-c3cncc(OC[C@@H](N)Cc4ccccc4)c3)cc12,–,–,0.662 µM (active),0.468 µM (active),0.833 µM (active),–,0.132 µM (active),1.18 µM (active),21.7 µM (active),1.18 µM (active)
CCOC(=O)[C@@H](N)CCC(=O)N[C@@H](CSCc1ccccc1)C(=O)N[C@@H](C(=O)OCC)c1ccccc1,-1.42%,–,26.3 µM (active),–,16.6 µM (active),–,18.6 µM (active),–,–,10.5 µM (active)
CO[C@@H](C(=O)N1Cc2[nH]nc(NC(=O)c3ccc(N4CCN(C)CC4)cc3)c2C1)c1ccccc1,20.9%,–,0.105 µM (active),0.148 µM (active),–,–,0.148 µM (active),–,–,1.86 µM (active)
CC(C)(CO)[C@@H](O)C(=O)NCCC(=O)O,-14.4%,–,inactive,inactive,inactive,–,inactive,inactive,–,inactive
CC(C)=CC[C@@H](O)C1=CC(=O)c2c(O)ccc(O)c2C1=O,3.62%,–,9.34 µM (active),10.5 µM (active),10.5 µM (active),–,8.33 µM (active),–,–,14.8 µM (active)
Nc1nc2[nH]cc(CCc3ccc(C(=O)N[C@@H](CCC(=O)O)C(=O)O)cc3)c2c(=O)[nH]1,-41.3%,–,inactive,1.05 µM (active),–,–,0.372 µM (active),inactive,–,0.662 µM (active)
